# Screens (PubChem BioAssay)
# HT1080 IDH1KD tx: toxicity to HT-1080 IDH1 knockdown cells (counter line); HT-1080 IDH1 knockdown viability, ATP luminescence, 48 h; AID 686971; Potency, µM (top dose mostly 46.1 µM), without a hit: top-dose activity, negative = toxicity, hits mostly cytotoxic; 360,000 compounds, 2% hits;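 further: potency means the concentration at half of the fitted maximal effect; 0% = DMSO wells and -100% = cell-free medium wells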
#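 Viability of IDH1-knockdown HT-1080 fibrosarcoma cells was assessed by CellTiter-Glo after 48 h at 37 °C with titrated compound; concentration-effect curves were classified by fit quality and response size.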
# DT40 TDP1 no CPT: qHTS for Inhibitors of human tyrosyl-DNA phosphodiesterase 1 (TDP1): qHTS in cells in absence of CPT; DT40 Tdp1-/- hTDP1 cells, no CPT, ATP luminescence, 48 h; Potency, µM (series often up to 46.2 µM), without a hit: top-dose activity change, negative = growth inhibition, most hits filed as inhibitors; 420,000 compounds, 15% hits; AID 686978, 2013; further: potency means the concentration at half of the fitted maximal effect; nearly all actives have a fitted effect of over 55% in size
#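 Cells were dispensed at 400 per well, compounds added by pin tool, plates incubated ≥48 hr at 37 °C, then CellTiter-Glo added for 30 min at room temperature before luminescence reading. Line: DT40 Tdp1-/- complemented with hTDP1; camptothecin omitted.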
# IL-1B inflam inh: inflammasome signaling inhibition, IL-1 beta readout | THP-1 LPS/ATP IL-1B secretion, AlphaLISA, 16 h; hits give low values | activity change, % at 57.5 µM | AID 743279 | 360,000 compounds, 4.7% hits; in the data active means activity change below about -50%; inconclusive means mostly about -30% to -49%
#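 THP-1 cells pretreated 1 hr with compounds (up to 57.5 uM final), then stimulated with LPS (250 ng/mL final) plus ATP (1.25 mM final); secreted IL-1B measured by AlphaLISA after 16 hr, decreased signal indicating inhibition.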
# 12-LOX inh: ALOX12 (human) lipoxygenase inhibition. purified 12hLO, xylenol orange hydroperoxide absorbance. 580,000 compounds, 1.1% hits. P18054. Potency, µM (top dose mostly 108 µM), inactives show top-dose activity change, negative = inhibition, actives largely listed as inhibitors; further: potency means the concentration at half of the fitted maximal effect
# Target sequence (P18054 whole entry, looked up): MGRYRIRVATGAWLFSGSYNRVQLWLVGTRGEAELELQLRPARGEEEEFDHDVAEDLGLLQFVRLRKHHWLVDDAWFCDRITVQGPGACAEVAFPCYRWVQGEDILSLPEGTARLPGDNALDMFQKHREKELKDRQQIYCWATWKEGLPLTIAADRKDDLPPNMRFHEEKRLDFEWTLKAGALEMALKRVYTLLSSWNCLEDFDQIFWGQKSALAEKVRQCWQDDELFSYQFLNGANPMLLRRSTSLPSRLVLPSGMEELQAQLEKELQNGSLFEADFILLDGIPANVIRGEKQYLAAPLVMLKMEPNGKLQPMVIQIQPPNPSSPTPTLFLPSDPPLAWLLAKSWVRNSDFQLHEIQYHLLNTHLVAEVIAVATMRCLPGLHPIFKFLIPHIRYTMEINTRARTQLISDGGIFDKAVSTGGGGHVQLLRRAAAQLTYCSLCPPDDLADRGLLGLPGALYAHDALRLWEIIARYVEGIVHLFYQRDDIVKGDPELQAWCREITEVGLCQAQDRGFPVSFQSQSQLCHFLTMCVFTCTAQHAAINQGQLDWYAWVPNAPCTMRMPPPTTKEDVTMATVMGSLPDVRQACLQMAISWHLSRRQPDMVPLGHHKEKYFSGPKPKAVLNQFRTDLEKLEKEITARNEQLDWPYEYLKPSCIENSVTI
#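 Purified human 12hLO (150 nM final) in 25 mM Hepes, 0.01% Triton X-100, pH 7.0 was preincubated 15 min at room temperature with compound. Then 40 uM arachidonic acid was added, 30 min. Hydroperoxide was read by Fe-XO absorbance ratio 573/405 nm.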
# HT1080NT lethal: kills 2HG-producing HT-1080-NT fibrosarcoma cells. HT-1080-NT fibrosarcoma viability, CellTiter-Glo ATP luminescence, 48 h. 360,000 compounds, 1.6% hits. Potency, µM (top dose mostly 46.1 µM), inactives show top-dose activity, negative = less viability, actives largely listed as cytotoxic;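 further: NT is the 2HG producing partner of a matched IDH1 knockdown line; potency means the concentration at half of the fitted maximal effect; 0% = DMSO-treated cells and -100% = media-only wells without cells; nearly all actives have a fitted effect of over 55% in size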
#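 A 48-hour cytotoxicity screen used HT-1080-NT cells plated 2 hours before compound delivery. ATP-based CellTiter-Glo luminescence measured viability, normalized to DMSO and no-cell controls.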
# DT40 TDP1 CPT: DT40-hTDP1 cell growth loss with CPT | chicken DT40 Tdp1-/-;hTDP1 cells + 20 nM CPT, ATP luminescence, 48 h | Potency, µM (top dose mostly 46.2 µM), for the others: at the highest dose activity change, negative = growth inhibition, most hits filed as inhibitors | 420,000 compounds, 12% hits | AID 686979; further: potency means the concentration at half of the fitted maximal effect; nearly all actives have a fitted effect of over 55% in size
#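 Chicken DT40 Tdp1-/- cells complemented with human TDP1, 400 cells/well, exposed to compounds plus 20 nM camptothecin for at least 48 h at 37 C; viability read as ATP content by CellTiter-Glo luminescence.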
# * marks the source's active call; other numbers are inactive results; ? = inconclusive; nt = not tested or not shown; [ ] = dose if it differs, or a comment. This excerpt belongs to a sample that is enriched for hits. Unless noted, the call rests on the fitted dose curve; in most records, active means well fitted curve in the direction sought with a large enough effect; inconclusive means small, poorly fitted or top-dose-only effect, or another doubt; inactive means no such curve, though single readings can be large; an effect the other way counts as inactive or inconclusive. Unless noted, on the % scale 0 is the no-effect control and ±100 the full control effect.
SMILES,HT1080 IDH1KD tx,DT40 TDP1 no CPT,IL-1B inflam inh,12-LOX inh,HT1080NT lethal,DT40 TDP1 CPT
COc1ccccc1NS(=O)(=O)c1ccc(NN=C2CCCC2)c([N+](=O)[O-])c1,-17%,16µM*,-7,-22%,5%,18µM*
COCCCNc1nc2c(c(=O)n(Cc3ccc(Cl)cc3)c(=O)n2C)n1C,-1%,-57%,-6,4%,-7%,-15%
O=C1c2ccccc2C(=O)N1C/C=C/c1ccccc1,-1%,4%,-23,0%,1%,5%
Cc1ccccc1OCCCCc1c(C)n[nH]c1C,?,18µM*,-17,?,?,?
CCc1ccc2[nH]c(=O)c(CN(Cc3ccc4c(c3)OCO4)Cc3nnnn3C3CCCC3)cc2c1,?,?,-66*,-21%,?,18µM*
CCc1ccc(NC(=O)CC2C(=O)N(c3cccc(C)c3)C(=O)N2Cc2cccs2)cc1 (centres undefined),nt,21µM*,nt,-17%,nt,21µM*
COc1cccc(Oc2coc3cc(OCC#N)ccc3c2=O)c1,nt,nt,nt,7%,nt,nt
COc1cccc(C(=O)NCCCNc2nc3cc(C)cc(C)c3cc2C#N)c1,2%,26µM*,0,-13%,5%,?
COc1ccc(S(=O)(=O)N2CCSC2c2ccc(OC)c(OC)c2)cc1 (centres undefined),-19%,16µM*,-1,?,12%,?
Cc1ccc(C2NC(=O)N(CC(=O)N3CCN(c4ccccc4)CC3)C3=C2C(=O)OC3)cc1 (centres undefined),nt,nt,nt,12%,nt,nt
CCOc1ccc(NS(=O)(=O)c2ccc(NC(=O)c3cccnc3)c(OC)c2)cc1,1%,-20%,16,-6%,3%,-10%
O=C(c1ccccn1)N1CCC(Cc2nc(-c3ccccc3)n[nH]2)C1 (centres undefined),nt,nt,nt,28%,nt,nt
O=C(CSc1nnc(-c2ccc3c(c2)OCO3)o1)Nc1ccc2c(c1)OC1(CCCC1)O2,nt,nt,nt,-2%,nt,nt
CC(C)C(NC(=O)c1ccccc1)C(=O)OCC(=O)N1CCCC1 (centres undefined),5%,9%,15,-12%,4%,0%
O=C(c1ccc(N2CCC(NCC(c3ccccc3)c3ccccc3)CC2)cc1)N1CCCC(O)C1 (centres undefined),nt,nt,nt,27%,nt,nt
CCC(C)NC(=O)CCc1cccnc1 (centres undefined),nt,nt,nt,-3%,nt,nt
CC1CN(C(=S)SCC(=O)c2ccc([N+](=O)[O-])cc2)CC(C)O1 (centres undefined),-3%,5.2µM*,-23,-24%,-13%,2.6µM*
NC(=O)[C@H]1CC2(CC(c3cccc(NC(=O)COc4ccc(Cl)cc4)c3)=NO2)CN1C(=O)C(c1ccccc1)c1ccccc1 (some centres undefined),?,13µM*,?,-15%,?,6.5µM*
CC(C)CCN(C(=O)CN1CCc2ccccc21)c1c(N)n(Cc2ccccc2)c(=O)[nH]c1=O,nt,nt,nt,-6%,nt,nt
O=C(/C=C(/c1ccc(Cl)cc1)n1cncn1)c1ccccc1,-10%,?,-58*,?,-7%,?
CC(=O)N1CCN(Cc2nc(-c3cccs3)oc2C)CC1,nt,nt,nt,12%,nt,nt
COc1cccc(NC(=O)Cn2c(=O)ccc3cc(S(=O)(=O)N4CCC(C)CC4)ccc32)c1,nt,16µM*,nt,?,nt,18µM*
CCCn1c(=O)c2ccc(C(=O)NCC(C)C)cc2n2c(SCc3ccc(F)cc3)nnc12,nt,nt,nt,14%,nt,nt
CCc1cccc2c(N=O)c(O)[nH]c12,-18%,-17%,-64*,-11%,0%,-2%
CCc1cccc(-n2c(=O)c3cccnc3n2CC(=O)Nc2ccc(OC)c(Cl)c2)c1,nt,26µM*,nt,-13%,nt,21µM*
SMILES,HT1080 IDH1KD tx,DT40 TDP1 no CPT,IL-1B inflam inh,12-LOX inh,HT1080NT lethal,DT40 TDP1 CPT
O=C(c1cc2nc(-c3ccc(F)cc3)cc(C(F)(F)F)n2n1)N1CCCCC1c1cccnc1 (centres undefined),18µM*,9.2µM*,-62*,8%,?,13µM*
O=C(Nc1ccn2ccnc2n1)c1ccccc1OC(F)(F)F,nt,nt,nt,-20%,nt,nt
COc1cccc(-c2nc(-c3ccc4c(c3)-c3ccccc3S4(=O)=O)c(-c3ccccc3)[nH]2)c1OC,-4%,4.1µM*,-25,0%,-5%,7.3µM*
C#CCSc1nncn1C(=O)/C=C/c1ccccc1,7%,?,-81*,nt,?,13µM*
CC(C)c1nnc2ccc(N3CCC(C(=O)Nc4ccc5c(c4)OCO5)CC3)nn12,nt,nt,nt,11%,nt,nt
C=CCOc1ccccc1NC(=O)c1ccccc1C,nt,nt,nt,4%,nt,nt
c1ccc(SCCN2CCN(c3ccccc3)CC2)cc1,-1%,-14%,-1,13µM*,0%,-16%
COc1cc(-c2cnc3c(NC(C)=O)cc(-c4cccc(C(=O)NCCO)c4)cn23)cc(OC)c1OC,6%,10µM*,83,?,-2%,16µM*
Oc1ccc(-c2ccccc2)cc1CN1CCCCCC1,-15%,18µM*,-26,46%,?,?
